Test results from PubChem BioAssay (Tox21).
A number with no mark means an inactive call. Inconclusive results are not listed. Where a call stands in place of a potency, no number is given. Activity calls are given as the source filed them. Unless noted, calls come from the whole dose curve; as a rule, active = well fitted curve in the direction sought with a large enough effect in the repeat runs; inconclusive = weak or mixed curves; inactive = no such curve, though single readings can be large; an effect the other way counts as inactive or inconclusive.

What was measured:
[1] = qHTS assay to identify small molecule agonists of the hypoxia (HIF-1) signaling pathway - cell viability counter screen (AID 1224844; calls by dose curve; note: nearly all actives have a fitted effect of over 50% in size; note: potency is the fitted concentration of half-maximal effect)
Summary of the method: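 In this counter screen, HRE-bla ME-180 cell viability after 17 hrs of compound exposure at 37C was read by CellTiter-Glo luminescence, multiplexed with the beta-lactamase reporter measurement.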

[2] = qHTS assay to identify small molecule agonists of the hypoxia (HIF-1) signaling pathway (AID 1224846; active = well fitted activation curve with a large enough effect in the signal ratio in the repeat runs, not every such curve was filed as active; the % refers to the signal ratio)
Summary of the method: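 ME-180 HRE-bla reporter cells; compounds in DMSO, 17 h at 37C; read-out beta-lactamase via CCF4-AM FRET.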

[3] = qHTS assay to identify small molecule agonists of the estrogen related receptor (ERR) signaling pathway from Tox21 library (AID 1224849; calls by dose curve; note: nearly all actives have a fitted effect of over 15% in size); details: ERR reporter cell line, ONE-Glo luciferase, 18 h; at 92.4 µM (top of the series) unless noted
Summary of the method: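 Luciferase activity in ERR pathway reporter cells served as the agonist readout; exposure lasted 18 h at 37 C, with ONE-Glo detection after 30 min at room temperature.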

[4] = qHTS RealTime-Glo MT Cell Viability Assay in HepG2 cells - 24 hour (AID 1224867); note: nearly all actives have a fitted effect of over 50% in size; note: potency is the fitted concentration of half-maximal effect
Summary of the method: (§1)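 qHTS, HepG2, 600 cells/well, RealTime-Glo (NanoLuc + prosubstrate) added with cells; 5 h preincubation; DMSO compound addition; 37 C; luminescence at 0/8/16/24/32/40 h.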

[5] = qHTS RealTime-Glo MT Cell Viability Assay in HEK293 cells - 32 hour (AID 1224868); note: nearly all actives have a fitted effect of over 50% in size; note: potency is the fitted concentration of half-maximal effect
Summary of the method: (§2)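 Assay medium contained NanoLuc luciferase plus cell-permeant prosubstrate, added with HEK293 cells at 600 cells/well. After 5 h at 37 C/5% CO2 compounds were added; plates stayed at 37 C for 40 h with serial luminescence reads.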

[6] = qHTS RealTime-Glo MT Cell Viability Assay in HepG2 cells - 40 hour (AID 1224870); note: nearly all actives have a fitted effect of over 50% in size; note: potency is the fitted concentration of half-maximal effect
Summary of the method: (§3)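 HepG2 cells (600/well) mixed with RealTime-Glo MT reagent, settled 5 h at 37 C/5% CO2 before compound addition. Nonlytic NanoLuc luminescence from viable-cell prosubstrate reduction read repeatedly during 40 h treatment at 37 C.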

[7] = A CellTox Green Cytotoxicity Assay to monitor cytotoxicity in HEK293 cells - 40 hour (AID 1224871); note: nearly all actives have a fitted effect of over 45% in size; note: potency is the fitted concentration of half-maximal effect
Summary of the method: (§4)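 Real-time, in one plate: 600 HEK293 cells/well with dead-cell DNA dye, pinned compound after 5 h, 37 C incubation over 40 h; viable cells give no appreciable fluorescence.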

[8] = qHTS RealTime-Glo MT Cell Viability Assay in HEK293 cells - 16 hour (AID 1224872); note: nearly all actives have a fitted effect of over 50% in size; note: potency is the fitted concentration of half-maximal effect
Summary of the method: as §2

[9] = qHTS RealTime-Glo MT Cell Viability Assay in HEK293 cells - 40 hour (AID 1224874); details: RealTime-Glo luminescence; max response: stronger effect = lower value; note: nearly all actives have a fitted effect of over 50% in size; note: potency is the fitted concentration of half-maximal effect
Summary of the method: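 Kinetic, non-lysing viability readout. Seed HEK293 (600/well) with reagent, incubate 5 h at 37 C/5% CO2, pin 23 nL compound in DMSO, incubate at 37 C, read luminescence at 0, 8, 16, 24, 32, 40 h.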

[10] = A CellTox Green Cytotoxicity Assay to monitor cytotoxicity in HEK293 cells - 24 hour (AID 1224875); note: nearly all actives have a fitted effect of over 45% in size; note: potency is the fitted concentration of half-maximal effect
Summary of the method: as §4

[11] = A CellTox Green Cytotoxicity Assay to monitor cytotoxicity in HepG2 cells - 16 hour (AID 1224876); note: nearly all actives have a fitted effect of over 45% in size; note: potency is the fitted concentration of half-maximal effect
Summary of the method: (§5)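 Cytotoxicity was tracked as dead-cell DNA fluorescence in HepG2 cells treated with test compounds at 37 C; each time-point value comes from one kinetic series spanning 0, 8, 16, 24, 32 and 40 h.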

[12] = A CellTox Green Cytotoxicity Assay to monitor cytotoxicity in HepG2 cells - 24 hour (AID 1224878); note: nearly all actives have a fitted effect of over 45% in size; note: potency is the fitted concentration of half-maximal effect
Summary of the method: as §5

[13] = A CellTox Green Cytotoxicity Assay to monitor cytotoxicity in HepG2 cells - 40 hour (AID 1224879); note: nearly all actives have a fitted effect of over 40% in size; note: potency is the fitted concentration of half-maximal effect
Summary of the method: as §5

[14] = qHTS assay to identify small molecule agonists of H2AX (AID 1224845; active = well fitted activation curve with a large enough effect in the signal ratio in the repeat runs, not every such curve was filed as active; the % refers to the signal ratio)
Summary of the method: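 Wild-type CHO-K1 cells, plated overnight, exposed 3hr at 37C to 15 concentrations (0.76% DMSO final). Lysed, then HTRF anti-pH2AX (S139) cryptate and anti-H2AX-d2 antibodies, 24 hr room temperature; 665/620 nm emission read.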

[15] = qHTS assay to identify small molecule agonists of H2AX - cell viability counter screen (AID 1224847; calls by dose curve; note: nearly all actives have a fitted effect of over 30% in size; note: potency is the fitted concentration of half-maximal effect)
Summary of the method: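 Read-out: CellTiter-Glo luminescence, 30 min RT. Cells: wild-type CHO-K1, 1000/well, 10% FBS, plated overnight at 37C. Treatment: 15 concentrations, 3 hr, 37C, 0.76% DMSO.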

[16] = A CellTox Green Cytotoxicity Assay to monitor cytotoxicity in HEK293 cells - 0 hour (AID 1224869); note: nearly all actives have a fitted effect of over 50% in size
Summary of the method: as §4

[17] = qHTS RealTime-Glo MT Cell Viability Assay in HepG2 cells - 8 hour (AID 1224873); note: nearly all actives have a fitted effect of over 55% in size; note: potency is the fitted concentration of half-maximal effect
Summary of the method: as §3

[18] = qHTS RealTime-Glo MT Cell Viability Assay in HepG2 cells - 32 hour (AID 1224877); note: nearly all actives have a fitted effect of over 55% in size; note: potency is the fitted concentration of half-maximal effect
Summary of the method: as §1

[19] = qHTS assay to identify small molecule antagonists of the estrogen related receptor (ERR) signaling pathway from Tox21 library (AID 1224848); note: nearly all actives have a fitted effect of over 50% in size; note: potency is the fitted concentration of half-maximal effect
Summary of the method: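 Quantitative high-throughput format: ERR reporter cells (2,000/well) pre-incubated 6 h, treated 18 h at 37 C with compounds in DMSO alongside positive and negative controls, then read by ONE-Glo luminescence.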

Structure (SMILES) | Potency [1] | outcome [2] | activity change, positive = activation [3] | Potency [4] | Potency [5] | Potency [6] | Potency [7] | Potency [8] | Potency [9] | Potency [10] | Potency [11] | Potency [12] | Potency [13] | Potency [14] | Potency [15] | Potency [16] | Potency [17] | max response [9] | Potency [18] | Potency [19]
C[C@@H]1CN(CCCn2c3ccccc3c3ccccc32)C[C@H](C)N1 | 21.3 µM (active) | inactive | -72.9% [at 42.5 µM] | 23.9 µM (active) | 26.8 µM (active) | 23.9 µM (active) | 23.9 µM (active) | 26.8 µM (active) | 23.9 µM (active) | 23.9 µM (active) | 26.8 µM (active) | 26.8 µM (active) | 23.9 µM (active) |  |  |  |  |  |  | 
O=C(/C=C/c1ccccc1)OCCc1ccccc1 |  | inactive |  | inactive | inactive | inactive | inactive | inactive |  | inactive | inactive | inactive | inactive | inactive | inactive | inactive | inactive | -0.613% | inactive | 
CC1=C(CC=O)C(C)(C)CCC1 | inactive | inactive |  |  | inactive | inactive | inactive | inactive |  | inactive | inactive | inactive | inactive |  |  | inactive | inactive | -9.82% | inactive | 
CCCCCCCC/C=C\CCCCCCCCCCCC(=O)O |  | inactive |  | inactive |  | inactive | inactive | inactive |  | inactive | inactive | inactive | inactive | inactive | inactive | inactive | inactive |  |  | 
CC(=O)N/N=C/c1ccc([N+](=O)[O-])o1 |  | inactive | -10.2% [at 42.5 µM] | inactive | inactive | inactive | inactive |  |  | inactive |  | inactive |  |  |  | inactive | inactive |  | inactive | inactive
CCN(CC)CCNC(=O)COc1ccc(OC)cc1 |  |  |  | inactive | inactive | inactive | inactive | inactive |  | inactive | inactive | inactive | inactive |  | inactive | inactive | inactive |  | inactive | 
C[C@@H](CN(C)C)CN1c2ccccc2Sc2ccccc21 |  | inactive | -18.9% [at 42.5 µM] |  | 21.3 µM (active) |  | 16.9 µM (active) |  | 23.9 µM (active) | inactive | 23.9 µM (active) | 26.8 µM (active) | 26.8 µM (active) |  | inactive | inactive | inactive |  |  | 
O=C1C(=O)c2ccccc2C(O)=C1C1CCC(c2ccc(Cl)cc2)CC1 (centres undefined) |  | inactive | 0.683% [at 42.5 µM] | inactive | inactive | inactive |  | inactive |  | inactive | inactive | inactive |  | inactive | inactive | inactive | inactive |  |  | 10.6 µM (active)
O=Cc1c2ccccc2c(Cl)c2ccccc12 | inactive |  | -33.4% [at 42.5 µM] |  |  | inactive |  | inactive |  | inactive | inactive | inactive | inactive |  | inactive | inactive | inactive |  | inactive | 9.45 µM (active)
CCCCCCCCCCCCCCN(CCO)CCO | 49 µM (active) |  | -78.9% | 21.9 µM (active) | 21.9 µM (active) | 17.4 µM (active) | 38.9 µM (active) | 49 µM (active) |  | 43.6 µM (active) |  | 24.5 µM (active) | 13.8 µM (active) |  | 89.8 µM (active) | inactive | 54.9 µM (active) |  | 19.5 µM (active) | 61.1 µM (active)
CC1=C(Br)C(=O)C(Br)=C/C1=C(/c1ccccc1S(=O)(=O)O)c1cc(Br)c(O)c(Br)c1C |  | inactive | -55.4% [at 42.5 µM] | inactive | inactive | inactive | inactive | inactive |  | inactive | inactive | inactive | inactive |  | 21.7 µM (active) | inactive | inactive | 1.66% |  | 18.6 µM (active)
c1cc(N(CC2CO2)CC2CO2)ccc1Cc1ccc(N(CC2CO2)CC2CO2)cc1 (centres undefined) |  |  | -66.1% |  | 34.7 µM (active) |  | 49 µM (active) | 43.6 µM (active) | 24.5 µM (active) | inactive | inactive |  |  |  | inactive | inactive |  |  |  | 21.7 µM (active)
CCOC(=O)c1ccc(C#Cc2ccc3c(c2)C(C)(C)CCS3)nc1 | inactive |  |  | inactive |  | inactive |  |  |  | inactive | inactive | inactive | 0.301 µM (active) |  |  | inactive | inactive |  | inactive | 
C[C@@H](O[C@H]1OCCN(Cc2n[nH]c(=O)[nH]2)[C@H]1c1ccc(F)cc1)c1cc(C(F)(F)F)cc(C(F)(F)F)c1 | 21.3 µM (active) |  | -53.3% [at 42.5 µM] | 21.3 µM (active) | 16.9 µM (active) | 21.3 µM (active) |  | 19 µM (active) | 16.9 µM (active) |  | 16.9 µM (active) | 15.1 µM (active) | 16.9 µM (active) |  |  |  |  |  |  | 23.7 µM (active)
CCOC(=O)c1ccc(I)cc1 |  | inactive | -4.74% | inactive |  | inactive |  |  |  | 35 µM (active) | inactive | inactive | inactive |  | inactive | inactive | inactive |  |  | inactive
